Test results from PubChem BioAssay AID623865 (Southern Research Specialized Biocontainment Screening …, 2012).

Assay: West Nile virus CPE inhibitors, flavivirus guanylyltransferase probe project, cell-based, secondary screen (AID 623865)
Details: West Nile virus CPE inhibition assay; series mostly up to 50 µM; CPE inhibition: at the top concentration; call rule not given here

CPE inhibition, inactive:
Cn1c(=O)c2[nH]c(-c3ccccc3)c(O)c2n(C)c1=O 2.6%, O=C(O)CSc1cc(NS(=O)(=O)c2ccc(Br)cc2)c2ccccc2c1O 1.32%, O=S(=O)(Nc1cc(Sc2ccccc2)c(O)c2ccccc12)c1ccc(F)cc1 1.58%, O=S(=O)(Nc1cc(SCc2ccccc2)c(O)c2ccccc12)c1ccc(Cl)cc1 1.23%, O=S(=O)(Nc1cc(Sc2ncn[nH]2)c(O)c2ccccc12)c1ccc(F)cc1 0.42%, O=S(=O)(Nc1cc(Cl)c(O)c2ccccc12)c1ccc(F)cc1 1.6%, O=C(O)CSc1cc(NS(=O)(=O)c2ccc(Cl)cc2)c2ccccc2c1O 1.89%, Cc1cc(F)ccc1S(=O)(=O)Nc1cc(SCC(=O)O)c(O)c2ccccc12 5.52%, O=[N+]([O-])c1cccc(S(=O)(=O)Nc2cc(SCc3ccccc3)c(O)c3ccccc23)c1 2.16%, O=C(O)CSc1cc(NS(=O)(=O)c2cccc([N+](=O)[O-])c2)c2ccccc2c1O 1.51%, O=C(O)CSc1cc(NS(=O)(=O)c2ccc(F)cc2)c2ccccc2c1O 6.24%, Cc1ccc(S(=O)(=O)Nc2cc(SCC(=O)O)c(O)c3ccccc23)cc1 3.27%, COc1ccc(OC)c(S(=O)(=O)Nc2cc(SCC(=O)O)c(O)c3ccccc23)c1 4.21%, O=[N+]([O-])c1cccc(S(=O)(=O)Nc2cc(Sc3nc4ccccc4s3)c(O)c3ccccc23)c1 1.19%, Cc1ccc(S(=O)(=O)Nc2cc(Sc3nc(C)cc(C)n3)c(O)c3ccccc23)cc1 0.88%, Cn1c(=O)c2[nH]c(-c3ccc(Cl)cc3)c(O)c2n(C)c1=O 2.76%, O=C(O)CSc1cc(NS(=O)(=O)c2cccc3cccnc23)c2ccccc2c1O 3.3%, Cc1cc(C)c(S(=O)(=O)Nc2cc(SCC(=O)O)c(O)c3ccccc23)c(C)c1 1.97%
